# Assay results taken from the supplement of paper PMC12645437, “Orthogonal IMiD-Degron Pairs Induce Selective Protein Degradation in Cells” (ACS Chemical Biology, 2025).
# Whole data set: some 8,300 sequences, median “log2 fold change of degron read counts, EGFP-low vs EGFP+ sorted cells (limma voom), compound-induced degradation” near -1.1, cut for the highest 2% near 3.2. The list comes from a sample in which the highest values are over-represented; it also holds similar and randomly drawn sequences.
# T1: CRBN, Q96SW2
# T1 chain: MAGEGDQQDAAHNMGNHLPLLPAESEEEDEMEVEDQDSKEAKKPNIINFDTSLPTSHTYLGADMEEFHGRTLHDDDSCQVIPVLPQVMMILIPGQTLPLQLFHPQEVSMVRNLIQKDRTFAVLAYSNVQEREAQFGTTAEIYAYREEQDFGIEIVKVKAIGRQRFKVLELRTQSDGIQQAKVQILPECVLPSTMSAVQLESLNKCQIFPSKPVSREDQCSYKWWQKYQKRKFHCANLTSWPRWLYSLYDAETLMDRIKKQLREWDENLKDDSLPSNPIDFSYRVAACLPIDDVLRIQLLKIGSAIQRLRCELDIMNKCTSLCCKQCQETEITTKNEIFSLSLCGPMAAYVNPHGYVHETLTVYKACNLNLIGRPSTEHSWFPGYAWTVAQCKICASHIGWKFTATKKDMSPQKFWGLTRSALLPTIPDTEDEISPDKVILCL
# Target: T1, CRBN, Q96SW2
# Experiment: log2 fold change of degron read counts, EGFP-low vs EGFP+ sorted cells (limma voom), compound-induced degradation; higher = more compound-induced degradation of the degron-EGFP fusion; degrons are variants of IKZF1/3 zinc finger 2; compound dose not given here
# Details: Jurkat, 18 h
# [1] = compound: compound 19 (5-tert-butyl-thalidomide)
# [2] = compound: compound 22 (5-morpholino-thalidomide)
# [3] = compound: compound 33 (diphenyl IMiD analogue)
# 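Also: pooled lentiviral library of zinc finger degron-EGFP fusions in mCherry-positive Jurkat cells, FACS-sorted after compound exposure, with degron abundance counted by next-generation sequencing.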
Sequence,log2 fold change of degron read counts [1],log2 fold change of degron read counts [2],log2 fold change of degron read counts [3],log2 fold change of degron read counts (compound: thalidomide)
"FMCEICGHLFTQKGNLLRHIKL [46F_47M_49E_50I_52G_53H_54L_55F_67L_, Q9UKT9]",-2.89,-3.26,-2.2,-2.63
"FNCPICGRWFTQKGNLLRHIKL [46F_47N_49P_50I_52G_53R_54W_55F_67L_, Q9UKT9]",-0.803,-0.856,0.232,-0.248
"FTCSVCGHFFTQKGNLLRHIKL [46F_47T_49S_50V_52G_53H_54F_55F_67L_, Q9UKT9]",-1.8,-2.26,-2.2,-2.2
"FCCDQCGAQFTQKGNLLRHIKL [46F_47C_49D_50Q_52G_53A_54Q_55F_67L_, Q9UKT9]",-1.9,-1.68,-1.17,-2.37
"FWCNQCGRSFTQKGNLLRHIKL [46F_47W_49N_50Q_52G_53R_54S_55F_67L_, Q9UKT9]",-1.96,-2.11,-1.99,-2.07
"LVCEICGFDCTQKGNLLRHIKL [46L_47V_49E_50I_52G_53F_54D_55C_67L_, Q9UKT9]",-3.07,-2.83,-2.91,-1.81
"FDCNQCGAFFTQKGNLLRHIKL [46F_47D_49N_50Q_52G_53A_54F_55F_67L_, Q9UKT9]",-1.58,-1.99,-2.03,-1.65
"FRCDVCGALFTQKGNLLRHIKL [46F_47R_49D_50V_52G_53A_54L_55F_67L_, Q9UKT9]",-2.19,-2.03,0.228,-1.08
"LNCPICGFDCTQKGNLLRHIKL [46L_47N_49P_50I_52G_53F_54D_55C_67L_, Q9UKT9]",-1.95,-1.67,-1.11,-0.883
"FRCEQCGASFTQKGNLLRHIKL [46F_47R_49E_50Q_52G_53A_54S_55F_67L_, Q9UKT9]",-1.07,-1.32,0.513,-0.516
"LQCEICGFRCTQKGNLLRHIKL [46L_47Q_49E_50I_52G_53F_54R_55C_67L_, Q9UKT9]",1.29,1.55,1.26,3.58
"LACEICGFICTQKGNLLRHIKL [46L_47A_49E_50I_52G_53F_54I_55C_67L_, Q9UKT9]",1.83,0.461,-0.53,-0.408
"LACEICGFMCTQKGNLLRHIKL [46L_47A_49E_50I_52G_53F_54M_55C_67L_, Q9UKT9]",2.65,1.33,0.0952,0.132
"LICEICGFRCTQKGNLLRHIKL [46L_47I_49E_50I_52G_53F_54R_55C_67L_, Q9UKT9]",1.24,2.26,1.57,3.01
"LYCEICGFICTQKGNLLRHIKL [46L_47Y_49E_50I_52G_53F_54I_55C_67L_, Q9UKT9]",2.99,3.26,2.2,0.746
"LYCEICGFMCTQKGNLLRHIKL [46L_47Y_49E_50I_52G_53F_54M_55C_67L_, Q9UKT9]",3.38,3.27,2.53,1.05
"LECEICGFRCTQKGNLLRHIKL [46L_47E_49E_50I_52G_53F_54R_55C_67L_, Q9UKT9]",0.728,-0.831,2.02,3.15
"LCCEICGFMCTQKGNLLRHIKL [46L_47C_49E_50I_52G_53F_54M_55C_67L_, Q9UKT9]",1.12,1.14,1.45,1.31
"LFCEICGFRCTQKGNLLRHIKL [46L_47F_49E_50I_52G_53F_54R_55C_67L_, Q9UKT9]",3.71,3.64,1.36,2.31
"LLCEICGFRCTQKGNLLRHIKL [46L_47L_49E_50I_52G_53F_54R_55C_67L_, Q9UKT9]",0.785,-1.31,0.385,2.48
"LCCEICGFICTQKGNLLRHIKL [46L_47C_49E_50I_52G_53F_54I_55C_67L_, Q9UKT9]",0.819,0.557,1.54,1.05
"LKCEICGFRCTQKGNLLRHIKL [46L_47K_49E_50I_52G_53F_54R_55C_67L_, Q9UKT9]",-1.07,-2.46,-2.5,-0.336
"FICDICGATFTQKGNLLRHIKL [46F_47I_49D_50I_52G_53A_54T_55F_67L_, Q9UKT9]",-1.39,0.332,0.735,-0.113
"FKCEQCGAPFTQKGNLLRHIKL [46F_47K_49E_50Q_52G_53A_54P_55F_67L_, Q9UKT9]",-1.28,-2.18,-2.55,-1.19
"FVCNICGACFTQKGNLLRHIKL [46F_47V_49N_50I_52G_53A_54C_55F_67L_, Q9UKT9]",-1.18,0.539,1.63,1.37
"FFCNQCGRTFTQKGNLLRHIKL [46F_47F_49N_50Q_52G_53R_54T_55F_67L_, Q9UKT9]",-2.31,-2.17,-2.54,-2.59
"FCCSVCGHKFTQKGNLLRHIKL [46F_47C_49S_50V_52G_53H_54K_55F_67L_, Q9UKT9]",-2,-2.26,-2.77,-2.04
"FWCEICGHIFTQKGNLLRHIKL [46F_47W_49E_50I_52G_53H_54I_55F_67L_, Q9UKT9]",-0.453,-0.795,-0.246,-0.951
